Compound activity from PubChem BioAssay.
VACV E9 pol inh: inhibitors of vaccinia virus processive DNA synthesis (E9 polymerase). in vitro processive DNA synthesis, absorbance read-out; active compounds read low. normalized absorbance, % (test concentration not listed). 0.94% of 46,000 active. AID 493162; in the data active = normalized absorbance mostly below about 85%, no sharp cut-off; inactive = mostly above about 86%
Hits are given with their value; . = inactive. Many of the other results were omitted from the sample, so hits are more common in it than they were.

SMILES	VACV E9 pol inh
O[C@@H]1[C@@H](O)[C@H](Nc2ccccc2)OC[C@H]1O	.
CCc1cccc(NC(=O)Cc2noc3ccccc23)c1	.
Cc1ccc(Nc2nnc(-c3ccccc3)c3ccccc23)cc1	.
COc1ccc2sc(N(CCN(C)C)C(C)=O)nc2c1	.
CS(=O)(=O)NCC(O)Cn1c2ccccc2c2ccccc21 (configuration not stated)	.
CN(C)[C@@H]1C(=O)C(C(N)=O)=C(O)[C@@]2(O)C(=O)C3=C(O)c4c(O)cccc4[C@@](C)(O)[C@H]3C[C@@H]12	.
COC(=O)c1ccc(-n2c(C)ccc2C)cc1	.
CC(C)(CO)NCC(O)Cn1c2ccccc2c2ccccc21 (configuration not stated)	65.0
COc1ccc2nc(NC(=O)CCCCl)sc2c1	.
Cc1ccc(NC2=NC(C)(C)N=C(N)N2)cc1	.
COc1ccc2c(C)cc(Cl)nc2c1	.
CN(C)CCN(C(=O)c1ccco1)c1nc2cc3c(cc2s1)OCO3	60.6
COc1ccc2cc1Oc1ccc(cc1)C[C@H]1c3cc(c(OC)cc3CCN1C)Oc1c(OC)c(OC)cc3c1[C@H](C2)N(C)CC3	83.9
COc1ccc(/C=C2\SC(=S)N(CCC(=O)Nc3ccc(C)cc3)C2=O)cc1OC	.
COc1cc2cc(C)nc(Cc3cccc4ccccc34)c2cc1OC	.
C=CCNc1c(Cl)cc(Cl)cc1C(=O)O	.
CCN1/C(=C\C=C\C(=O)c2ccccc2OC)Sc2ccccc21	.
COc1ccc(C=Nc2ccccc2)cc1	.
O=C1/C(=C/C=C/c2ccccc2)SC(=S)N1c1cccc(F)c1	.
CC(C)(C)NC1=C(C(=O)c2ccccc2)N(CC(=O)c2ccccc2)S(=O)(=O)c2ccccc21	.
CCOC(=O)c1cn2ccccc2c1C(=O)OCC	.
O=C1NC(=S)S/C1=C\C=C\c1ccccc1	86
Cc1ccc(NCC(O)Cn2c3ccccc3c3ccccc32)cc1 (configuration not stated)	.
COC(=O)c1ccc(NC(=S)N(C(C)C)C(C)C)cc1	.
COc1cc(N=C(SCc2c(C)c(C)c(C)c(C)c2C)N2CCOCC2)c(OC)cc1Cl	.
SMILES	VACV E9 pol inh
CCOC(=O)c1sc(N2C(=O)C(=O)/C(=C(/O)c3ccc(OC)c(C)c3)C2c2ccccc2)nc1C (configuration not stated)	68.8
CSC1=N/C(=C\c2ccccc2Cl)C(=O)N1	.
COc1cc(C2N(Cc3ccccc3)CCCN2Cc2ccccc2)ccc1O	.
CCC(CC)C(CC(=O)O)N1Cc2ccccc2C1=O (configuration not stated)	.
CC(C)c1ccc2[nH]c3c(c2c1)CCC/C3=N\O	.
O=C(Nc1cccc(Cl)c1)n1ncc2cc(Cl)ccc21	.
COc1ccc(Cn2ccn(Cc3ccccc3)c(=O)c2=O)cc1	.
Cc1ccc(N2C(=O)C3C4C=CC(O4)C3C2=O)cc1 (configuration not stated)	.
CC(C)N(C(=S)Nc1ccccc1Cl)C(C)c1ccccn1 (configuration not stated)	.
COc1ccccc1C(=O)Nc1ccc(-c2csc(C)n2)cc1	.
CCN(CC)CCCNc1nc2cc(OC)c(OC)cc2c2nc(-c3ccccc3)nn12	33.7
Cc1ccc(C(=O)NC(C)Cc2cccs2)c(C)c1 (configuration not stated)	.
CSc1cccc(-n2cc3ccsc3c2)c1	.
O=C1CN(C(=O)C2CC2)C(c2ccccc2)c2cc(Cl)ccc2N1 (configuration not stated)	.
C=CCc1cccc2cc(C(=O)NCC3CCCO3)c(=O)oc12 (configuration not stated)	.
COC(CN(C)C(=O)c1cn(C)c2ccc(S(=O)(=O)N3CCOCC3)cc2c1=O)OC	.
Cc1cc(C)nc(NC(N)=NCCc2c[nH]c3ccccc23)n1	84.9
Cn1ccnc1C(=O)c1cc(Cl)nc2ccccc12	.
CC1(C)OC(=O)N(CC2CCCO2)C1(C)O (configuration not stated)	.
CCc1c(C(=O)O)c2ccccc2[nH]c1=O	.
CCOc1ccc(CCNc2nc(-c3ccc(OC)c(OC)c3)no2)cc1	.
Cn1c(-c2ccc3nc(-c4ccc(N)cc4)[nH]c3c2)nc2cc(N)ccc21	.
CC(C)CC1=NC(C(F)(F)F)(C(F)(F)F)N=C(N2CCCCC2)O1	.
CC(NS(=O)(=O)c1ccc(Cl)cc1)C(=O)O (configuration not stated)	.
COc1ccccc1/C(O)=C/C(=O)C(=O)Nc1sc2c(c1C#N)CCC2	.
SMILES	VACV E9 pol inh
O=C1OC(c2ccccc2)OC(=O)C1=C/C=C/c1ccccc1 (configuration not stated)	.
Cn1c(O)c(C=Nc2cccc3ccccc23)c2ccccc21	.
CCOP(=O)(c1ccccc1)c1nc(-c2ccc(Cl)cc2)oc1NC (configuration not stated)	.
CNC(=O)n1c(C(F)(F)F)nc2ccccc21	.
CCOC(=O)c1oc2ccccc2c1NC(=O)c1ccccc1	.
CCOc1ccc(-n2ccnc2SCC(=O)Nc2ccc(Cl)cc2)cc1	.
Cc1cccc(C)c1NC(=O)COC(=O)c1cc(Cl)cc(Cl)c1	.
Fc1cccc(CSCc2c(F)cccc2Cl)c1	.
CCc1nc2c(cnn2-c2ccc(F)cc2)c(=O)n1-c1ccc(OC)c(Cl)c1	.
Cc1[nH]c2ccccc2c1C1(O)C(=O)N(CCc2ccccc2)c2ccc(Br)cc21 (configuration not stated)	.
NNc1nc2ccccc2o1	.
COC(=O)c1cn(-c2ccccc2)nc1C(=O)c1ccccc1	.
CCOC(=O)CCC(=O)O[C@H]1[C@H](O[C@@H]2[C@@H](C)[C@H](O[C@H]3C[C@@](C)(OC)[C@@H](O)[C@H](C)O3)[C@@H](C)C(=O)O[C@H](CC)[C@@](C)(O)[C@H](O)[C@@H](C)C(=O)[C@H](C)C[C@@]2(C)O)O[C@H](C)C[C@@H]1N(C)C	.
CN1CCc2c(sc(NC(=O)c3ccc4ncsc4c3)c2C(N)=O)C1	85
COC(=O)c1ccc(NN)cc1	81.0
Fc1ccc(-c2onc3ccc(-c4ccn[nH]4)cc23)cc1	79
CCCC(=O)Oc1c(Sc2ccccc2)c(C)nn1-c1ccccc1	.
N/N=C1\CCCc2c1[nH]c1ccc(C(=O)NN)cc21	46
OC(CN(Cc1ccccc1)Cc1ccccc1)Cn1c2ccccc2c2ccccc21 (configuration not stated)	.
COc1ccc(CCNc2cc(C)nc3c(-c4ccc(OC)c(OC)c4)c(C)nn23)c(OC)c1	.
Cc1c(O)c(CN2CCC(C)CC2)cc2c(-c3ccccc3)cc(=O)oc12	.
Cc1ccccc1NC(=O)c1cccc(NC(=O)C(F)(F)F)c1	.
O=C(CN1C(=O)/C(=C\C=C\c2ccccc2)SC1=S)Nc1ccc(F)cc1	.
CCOC(=O)c1cnn(C(=O)c2ccc(-n3c(C)ccc3C)cc2)c1N	66.1
CN(C)/C=C/C(=N)SCc1c(F)cccc1Cl	75.0
SMILES	VACV E9 pol inh
O=C(Cc1ccccc1)c1ccccc1	.
CCOC(=O)N1CCC(N2C(=O)c3ccc(C(=O)O)cc3C2=O)CC1	.
COc1ccc2c(ccc(/C=C3\Sc4ccccc4N3C)[n+]2C)c1	19.8
COc1ccc(-c2nnc3c4ccccc4c(C)nn23)cc1S(=O)(=O)NC(C)(C)C	.
Cc1cc(SCC(=O)Nc2ccccc2)c2ccccc2n1	.
Cc1ccc2c(c1)C1CN(C)CCC1N2C(=O)/C=C/c1ccccc1 (configuration not stated)	.
COC(=O)c1ccc(Nc2ccccc2)cc1	.
COc1cc(C=Nc2nonc2NC(C)=O)ccc1OC(C)C	.
O=C1NC(=O)/C(=C\C=C\c2ccccc2)S1	55
C[C@@]1(C(=O)O)CC[C@]2(C)CC[C@]3(C)C4=CC=C5C=C(O)C(=O)C=C5[C@]4(C)CC[C@@]3(C)[C@@H]2C1	77
CCOC(=O)[C@H]1NC(=O)C[C@H]1c1ccccc1	.
COc1ccc(OC)c(-c2n(C)c3ccccc3[n+]2C)c1	.
N#Cc1ccsc1NC(=O)c1ccc2ncsc2c1	.
CCOc1cccc2sc(NC(=O)c3ccccc3F)nc12	.
